Assay results reported in PubChem BioAssay (Tox21).
Several values for one entry are separate records, joined by “and”; a condition that tells them apart may be missing. Equal values may be shown once. Records with an inconclusive call do not appear. Where a call stands in place of a potency, no number is given. A number with no mark means an inactive call. Activity calls are given as the source filed them. Unless noted, calls follow the shape of the dose curve; as a rule, active = well fitted curve in the direction sought with a large enough effect in the repeat runs; inconclusive = weak or mixed curves; inactive = no such curve, though single readings can be large; an effect the other way counts as inactive or inconclusive.

Assays:
[1] = qHTS assay to identify small molecule antagonists of the thyroid receptor (TR) signaling pathway - cell viability counter screen (AID 743064); also: nearly all actives have a fitted effect of over 50% in size; also: potency is read from the fitted curve at half-maximal effect
Outline: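 CellTiter-Fluor readout, 30 min at 37 °C/5% CO2, following 23.5 h incubation of GH3.TRE-Luc cells with test compound and 1 nM T3 (final).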

[2] = tested on: thyroid hormone receptor (rat, GH3 cells); assay: qHTS assay to identify small molecule agonists of the thyroid receptor (TR) signaling pathway (AID 743066; calls by dose curve)
[3] = target: Estrogen receptor (Homo sapiens) (UniProt P03372); assay: qHTS assay to identify small molecule agonists of the estrogen receptor alpha (ER-alpha) signaling pathway (AID 743075; calls by dose curve;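 also: HEK293 GripTite cells with ER-alpha and UAS-driven beta-lactamase reporter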)
Chain of Estrogen receptor (Homo sapiens) (P03372 whole entry, looked up): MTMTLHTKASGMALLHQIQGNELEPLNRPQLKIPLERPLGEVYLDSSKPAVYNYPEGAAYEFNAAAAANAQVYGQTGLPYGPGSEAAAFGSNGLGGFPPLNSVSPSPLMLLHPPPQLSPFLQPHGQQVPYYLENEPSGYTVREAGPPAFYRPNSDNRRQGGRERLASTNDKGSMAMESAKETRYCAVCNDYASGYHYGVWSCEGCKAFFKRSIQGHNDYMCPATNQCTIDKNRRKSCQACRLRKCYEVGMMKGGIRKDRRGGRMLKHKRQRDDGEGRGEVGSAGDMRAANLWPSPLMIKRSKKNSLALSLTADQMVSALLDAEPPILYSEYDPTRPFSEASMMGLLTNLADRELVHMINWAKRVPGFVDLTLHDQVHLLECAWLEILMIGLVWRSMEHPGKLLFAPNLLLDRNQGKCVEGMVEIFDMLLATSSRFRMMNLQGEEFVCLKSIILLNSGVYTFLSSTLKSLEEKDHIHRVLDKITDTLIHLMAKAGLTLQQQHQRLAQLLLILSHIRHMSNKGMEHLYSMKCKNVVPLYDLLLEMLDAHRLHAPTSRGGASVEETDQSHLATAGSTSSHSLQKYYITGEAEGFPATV

[4] = qHTS assay to identify small molecule antagonists of the estrogen receptor alpha (ER-alpha) signaling pathway using the BG1 cell line (AID 743080; calls by dose curve;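 also: BG1 cells stimulated with 17beta-estradiol alongside compound; nearly all actives have a fitted effect of over 25% in size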; also: potency is read from the fitted curve at half-maximal effect)
Outline: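 Seeding, 24 h rest, compound transfer from DMSO, 17beta-estradiol addition, 21.5 h incubation, CellTiter-Fluor (30 min, 37 C), then ONE-Glo (30 min, room temperature): this sequence was run on BG1-Luc-4E2 reporter cells.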

[5] = qHTS assay to identify small molecule antagonists of the estrogen receptor alpha (ER-alpha) signaling pathway using the BG1 cell line - cell viability counter screen (AID 743081);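 also: compound given together with 17beta-estradiol as the ER stimulus; series mostly up to about 70 µM; nearly all actives have a fitted effect of over 45% in size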
Aromatase (Homo sapiens) = Aromatase (Homo sapiens) (UniProt P11511); assay: qHTS assay to identify aromatase inhibitors (AID 743083); also: nearly all actives have a fitted effect of over 55% in size; also: potency is read from the fitted curve at half-maximal effect
Chain of Aromatase (Homo sapiens) (P11511 whole entry, looked up): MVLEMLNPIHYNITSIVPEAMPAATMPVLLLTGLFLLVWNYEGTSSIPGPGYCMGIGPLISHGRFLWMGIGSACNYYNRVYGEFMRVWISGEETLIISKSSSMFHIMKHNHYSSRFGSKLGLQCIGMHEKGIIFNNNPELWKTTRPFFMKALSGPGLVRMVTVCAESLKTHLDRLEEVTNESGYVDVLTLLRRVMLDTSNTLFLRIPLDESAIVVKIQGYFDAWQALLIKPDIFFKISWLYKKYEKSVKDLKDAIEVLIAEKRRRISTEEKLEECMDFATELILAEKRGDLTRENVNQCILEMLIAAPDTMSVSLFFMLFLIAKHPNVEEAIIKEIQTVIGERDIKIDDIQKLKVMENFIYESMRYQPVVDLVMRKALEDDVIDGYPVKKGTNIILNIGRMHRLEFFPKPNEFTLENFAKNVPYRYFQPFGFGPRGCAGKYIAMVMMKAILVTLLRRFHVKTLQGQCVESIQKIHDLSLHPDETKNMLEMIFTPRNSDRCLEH

[6] = qHTS assay to identify small molecule antagonists of the thyroid receptor (TR) signaling pathway (AID 743065); also: series mostly up to about 70 µM; nearly all actives have a fitted effect of over 55% in size
Outline: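 GH3.TRE-Luc rat pituitary cells (two TREs driving luciferase) were dosed with compound, then stimulated with 1 nM T3 (final) for 23.5 h at 37 C. ONE-Glo luminescence was the read-out, with CellTiter-Fluor fluorescence as the cytotoxicity counter-screen.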

[7] = qHTS assay to identify small molecule antagonists of the estrogen receptor alpha (ER-alpha) signaling pathway - cell viability counter screen (AID 743074; calls by dose curve;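 also: HEK293 cells carrying ER-alpha-UAS-bla reporter stimulated with 17beta-estradiol; nearly all actives have a fitted effect of over 45% in size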)
[8] = target: Estrogen receptor (Homo sapiens) (UniProt P03372); assay: qHTS assay to identify small molecule antagonists of the estrogen receptor alpha (ER-alpha) signaling pathway (AID 743069; active = well fitted curve in the direction sought with a large enough effect in the signal ratio in the repeat runs, not every such curve was filed as active; the % refers to the signal ratio)
Outline: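 Beta-lactamase FRET fluorescence is read after 2 hr at room temperature with LiveBLAzer B/G substrate. Before that, ER-alpha-bla HEK293 cells sit 4 hr after plating, then receive compound plus 17beta-estradiol and incubate 18 hr at 37C.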

[9] = target: Estrogen receptor (Homo sapiens) (UniProt P03372); assay: qHTS assay to identify small molecule agonists of the estrogen receptor alpha (ER-alpha) signaling pathway using the BG1 cell line (AID 743079); also: nearly all actives have a fitted effect of over 20% in size

| SMILES | Potency [1] | Potency [2] | Potency [3] | Potency [4] | Potency [5] | Potency (Aromatase (Homo sapiens)) | Potency [6] | Potency [7] | Potency [8] | Potency [9] |
| --- | --- | --- | --- | --- | --- | --- | --- | --- | --- | --- |
| CCCCNC(=O)OCC#CI | 6.82 µM (active) and 4.33 µM (active) | inactive | inactive | 60.8 µM (active) and 68.6 µM (active) | inactive | 4.83 µM (active) and 13.7 µM (active) |  |  |  |  |
| O=C(N/N=C/c1ccc([N+](=O)[O-])o1)c1cc([N+](=O)[O-])cc([N+](=O)[O-])c1O |  | inactive |  |  |  | inactive | inactive | inactive |  |  |
| COc1ccc(C(=O)c2c(C)n(CCN3CCOCC3)c3ccccc23)cc1 | inactive | inactive |  |  |  | inactive |  | inactive |  |  |
| CCC(C)(C)O |  | inactive | inactive | inactive | inactive | inactive | inactive | inactive | inactive | inactive |
| C=CC(C)(CCC=C(C)C)OC(=O)c1ccccc1N (stereo not given) |  | inactive |  |  | inactive | inactive |  | inactive |  |  |
| CN1C(=O)CN=C(c2ccccc2)c2cc([N+](=O)[O-])ccc21 |  | inactive | inactive |  | inactive | inactive |  | inactive | inactive |  |
| CC(C)[C@@H](C(=O)O[C@@H](C#N)c1cccc(Oc2ccccc2)c1)c1ccc(Cl)cc1 | inactive | inactive |  |  | inactive | inactive |  |  |  |  |
| CC1(C)CC(=O)CC(C)(C)N1[O] | inactive |  |  |  | inactive | inactive |  | inactive |  |  |
| CC(Oc1cc(Cl)c(Cl)cc1Cl)C(=O)O (stereo not given) |  |  | inactive | inactive | inactive | inactive |  | inactive | inactive | inactive |
| CCOc1cccc(C2(N3CCN(c4ccccc4)CC3)CCC(C)CC2)c1 (stereo not given) |  | inactive | inactive |  | inactive | inactive | inactive |  | inactive | inactive |
| Cc1nc(N(C)C)nc(OC(=O)N(C)C)c1C |  | inactive | inactive | inactive | inactive | inactive | inactive | inactive | inactive | inactive |
| CC(Cl)C(=O)O (stereo not given) |  | inactive |  |  | inactive | inactive | inactive | inactive |  |  |
| COC(=O)Cc1ccccc1 | inactive |  | inactive | inactive | inactive | inactive |  | inactive | inactive | inactive |
| NCCc1cc(O)c(O)cc1O |  | inactive | inactive | inactive | inactive | inactive |  | inactive | inactive | inactive |
| NC(=S)c1c(Cl)cccc1Cl | inactive |  | inactive | inactive | inactive | inactive |  | inactive | inactive | inactive |
| C[C@H](N)[C@H](O)c1ccc(O)c(O)c1 | 26.6 µM (active) |  | inactive | inactive |  | inactive |  | inactive | inactive | inactive |
